In PubChem BioAssay (NCI) one finds growth data, which are given here for 25 compounds.

This is part of a sample that, as a whole, favours compounds with a hit. Of some 83,000 tested, about 20% had one in any assay.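 Activity criterion: percent growth below 10, measured after cells in 96-well plates were exposed to a single compound concentration for 48 hours.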 Active and inactive are the calls of the source.

The test system of the assay is MDA-MB-468 breast. Description: NCI-60 one-dose screen, 48 h (100 = growth as untreated, 0 = no growth, -100 = all killed). Conditions: 10 µM unless noted.
Turning to `CCCC(=O)NC(c1cccc(N(C)C)c1)c1cc(C)c2cccnc2c1O` (stereo not given), the growth is 24.8% (inactive).

Turning to `OCc1nnn(-c2ccccc2)c1CO`, the growth was 125% (inactive).

On to `CO[C@H]1C[C@@H]2CC[C@@H](C)[C@@](O)(O2)C(=O)C(=O)N2CCCC[C@H]2C(=O)O[C@H]([C@H](C)C[C@@H]2CC[C@@H](OP(C)(C)=O)[C@H](OC)C2)CC(=O)[C@H](C)/C=C(\C)[C@@H](O)[C@@H](OC)C(=O)[C@H](C)C[C@H](C)\C=C/C=C/C=C/1C`, for which the growth was 39.9% (inactive).

In the case of `COc1cc(/C=C2\C(=O)Nc3ccc(Br)cc32)cc(OC)c1OC`, the growth is 16.9% (inactive).

For `O=C(Cn1c(=O)sc2nc3ccccc3nc21)Nc1ncc(Cc2cccc(Cl)c2Cl)s1`, the growth is 107% (inactive).

Turning to `O=C1[C@H]2Cc3c([nH]c4ccccc34)[C@H](c3ccc(Cl)cc3)N2C(=O)CN1C1CCN(CC2CCCCC2)CC1`, the growth was 62.7% (inactive).

For `O=C(O)c1cn(C2CC2)c2cc(N3CCN(C(=O)N4CCOCC4)CC3)c(F)cc2c1=O`, the growth is 103% (inactive).

`Cc1ccc(NS(=O)(=O)c2ccc3c(c2)C(=O)CC(c2ccc(C(=O)C(C)C)cc2)N3)cc1C` (stereo not given): the growth was -3.79% (active).

On to `COc1ccc([C@H]2[C@@H](F)C(=O)N2c2cc(OC)c(OC)c(OC)c2)cc1F`, for which the growth was 23% (inactive).

For `O=CNc1c(Cl)cc2c(c1Cl)Cc1cc([N+](=O)[O-])ccc1-2`, the growth is -3.02% (active).

For `CC(=O)NCCN`, the growth was 105% (inactive).

As for `COC12CC(=O)C(C(C)=O)=C(O)C1(C)c1c(O)c(C)c(O)c(C(C)=O)c1O2` (stereo not given), the growth is 68.9% (inactive).

For `Cc1cc2nc3ccc(N=Nc4ccc(N(C)C)cc4)cc3n(-c3ccccc3)c-2cc1=N`, the growth is -89.4% (active).

Regarding `CCCCCCCCCCN=C(c1ccc(N(C)C)cc1)c1ccc(N(C)C)cc1`, the growth is -8.69% (active).

For the compound `COc1ccc(NC(=O)c2ccc(NC3=C(c4ccc(Cl)cc4)C(=O)NC3=O)cc2)cc1`, the growth was 88.1% (inactive).

For `COCCCC/C(=N\OCCN)c1ccc(C(F)(F)F)cc1`, the growth is 101% (inactive).

With `CSC1=N/C(=C\c2cccc(OCc3ccc(Cl)cc3)c2)C(=O)N1`, the growth was 68.6% (inactive).

In the case of `O=C(CSC(=S)n1cnnc1)NC(=O)c1ccccc1`, the growth was 119% (inactive).

For `CC(C)C/C(=N\NC(=O)c1ccncc1)c1cc(Cl)ccc1O`, the growth is -1.67% (active).

Consider `Cc1ccc(C)n1-c1ccsc1C(=O)NNC(=O)CCl`, for which the growth was 88% (inactive).

On to `Cc1cccc(CO)c1`, for which the growth is 107% (inactive).

Regarding `CCNc1ccc(-c2nc3ccccc3n3cccc23)cc1`, the growth is 2.19% (active).

As for `O=S(=O)(NCCNc1nccc(-c2c(-c3cccc(F)c3)nc3sccn23)n1)c1ccc(Br)cc1`, the growth is 78.3% (inactive).

With `COc1cccc(N2CCN(c3ncnc4cc[nH]c34)CC2)c1`, the growth is 18.8% (inactive).

Turning to `CCCC(C)c1ccc(OCCCCCCN2CCNCC2)cc1` (stereo not given), the growth is -58.5% (active).
